Measurements: PubChem BioAssay AID720722 (Molecular Libraries Program, Specialized Chemistry Center, …, 2013)
Calls of active or inactive are those of the source. Cut-off not given; nearly all actives show IC50 up to about 12 µM.

test: blockers of mitochondrial swelling – biochemical, absorbance, isolated mitochondria, dry powder samples, dose response (AID 720722)

IC50, active:
COc1ccc(C)c2sc(N(CCCN(C)C)C(=O)CS(=O)(=O)c3ccc(F)cc3)nc12 3.9 µM
CNCCC=C1c2ccccc2CCc2ccccc21 8.45 µM
CCOC(=O)N1CCN(S(=O)(=O)c2ccc(C(=O)N(CCCN(C)C)c3nc4c(C)c(C)ccc4s3)cc2)CC1 5.28 µM
CCN(CC)c1ccc(NC(=O)c2cc(Cl)ccc2OC)cc1 5.7 µM
C=CCNCCOc1ccc(C(C)(C)c2ccccc2)cc1 12.4 µM
C=CCNCCCOc1ccc(C)cc1Br 11.6 µM
CC1CCCN(CCC(=O)c2ccc(Br)cc2)C1 (stereo not given) 3.14 µM
COc1ccc(Cl)cc1C(=O)Nc1ccc(CN2CCCCC2)cc1 5.08 µM
O=C(CC1NCCc2ccccc21)Nc1ccc(Cl)cc1 (stereo not given) 2.78 µM
Cc1cc(C)c2nc(N(CCCN(C)C)C(=O)C3=COCCO3)sc2c1 3.11 µM
CN1CCC[C@@H]1CCO[C@](C)(c1ccccc1)c1ccc(Cl)cc1 4.43 µM
COC(=O)c1c(NC(=O)C2CCCCC2)sc2c1CC(C)(C)NC2(C)C 3.64 µM
Cc1cc(C)c2nc(N(CCCN(C)C)C(=O)c3ccc(S(=O)(=O)N4CCCCCC4)cc3)sc2c1 2.07 µM
C=CCNCCOCCOc1ccc(Cl)cc1C(C)(C)C 4.04 µM
N=c1sccn1CC(=O)Nc1cccc(Oc2ccccc2)c1 2.92 µM
Cc1ccc2nc(N(CCN(C)C)C(=O)/C=C/c3cccs3)sc2c1 3.33 µM
COCCCNCCCOc1ccc(Cl)cc1C(C)(C)C 4.04 µM
CN(C)CCCN1c2ccccc2Sc2ccc(Cl)cc21 2.5 µM
CCN(CC)CCCN=Cc1c(O)n(Cc2ccccc2)c(=O)c2ccccc12 3.34 µM
COc1cc(NC(=O)c2cc(-c3cccc(O)c3)on2)cc(OC)c1OC 0.391 µM
Cc1ccc2nc(N(CCCN(C)C)C(=O)CCc3ccccc3)sc2c1 1.58 µM
COc1ccc(-n2cc(CNC3CCN(C)CC3)c(-c3cccc(F)c3)n2)cc1 2.03 µM
COc1cc(CNCCO)cc(Cl)c1OCc1ccccc1Cl 2.69 µM
CC(C)(C)c1ccccc1OCCCCCNCCO 3.67 µM
N#Cc1c(NCCN)nc(-c2ccco2)c2c1CCCC2 8.12 µM
